Measured values taken from PMC7862700, “An all-to-all approach to the identification of sequence-specific readers for epigenetic DNA modifications on cytosine”.

Legend:
Experiment in all cases: DAPPL (digital affinity profiling via proximity ligation, sequencing); 10 mM Tris-HCl pH 7.5, 50 mM NaCl, 1 mM DTT, 4% glycerol, room temperature, 30 min; GST-TFs on glutathione beads, 16-mer random dsDNA library, 0.1% formaldehyde crosslink after washing; high values mean tight binding
FLI1 = target: T1, FLI1 (Homo sapiens, UniProt Q01543 1-452); details: protein: recombinant; tags: N-terminal GST; dsDNA, one strand shown
T1 sequence: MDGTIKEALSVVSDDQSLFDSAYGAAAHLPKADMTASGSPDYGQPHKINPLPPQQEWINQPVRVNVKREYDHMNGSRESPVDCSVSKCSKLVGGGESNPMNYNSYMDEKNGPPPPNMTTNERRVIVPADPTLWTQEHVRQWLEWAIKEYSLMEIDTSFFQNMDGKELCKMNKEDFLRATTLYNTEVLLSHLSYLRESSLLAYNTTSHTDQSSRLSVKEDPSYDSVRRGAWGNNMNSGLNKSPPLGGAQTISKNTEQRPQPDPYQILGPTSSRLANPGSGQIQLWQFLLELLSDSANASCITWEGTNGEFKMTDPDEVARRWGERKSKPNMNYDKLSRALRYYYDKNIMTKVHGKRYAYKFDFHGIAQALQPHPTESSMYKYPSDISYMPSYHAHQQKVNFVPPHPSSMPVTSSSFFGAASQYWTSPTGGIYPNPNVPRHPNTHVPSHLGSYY
Outline: (§1)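 A tag-only sample was pooled with DNA-barcoded human transcription factors that had been expressed in yeast as GST fusions and captured on glutathione beads. The pools were incubated for 30 min at room temperature with 200 nmole of a random double-stranded 16-mer DNA library in Tris/NaCl/DTT/glycerol buffer, then washed, crosslinked with 0.1% formaldehyde, proximity-ligated (BsaI/T4 ligase, 1 h, 37 °C), PCR-amplified and sequenced on an Illumina NextSeq500. Binding signal is each hexamer's read frequency for a factor divided by its frequency for the tag-only sample.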

ELK1 = target: T2, ELK1 (Homo sapiens, UniProt P19419 1-428); details: protein: recombinant; tags: N-terminal GST; dsDNA, one strand shown
T2 sequence: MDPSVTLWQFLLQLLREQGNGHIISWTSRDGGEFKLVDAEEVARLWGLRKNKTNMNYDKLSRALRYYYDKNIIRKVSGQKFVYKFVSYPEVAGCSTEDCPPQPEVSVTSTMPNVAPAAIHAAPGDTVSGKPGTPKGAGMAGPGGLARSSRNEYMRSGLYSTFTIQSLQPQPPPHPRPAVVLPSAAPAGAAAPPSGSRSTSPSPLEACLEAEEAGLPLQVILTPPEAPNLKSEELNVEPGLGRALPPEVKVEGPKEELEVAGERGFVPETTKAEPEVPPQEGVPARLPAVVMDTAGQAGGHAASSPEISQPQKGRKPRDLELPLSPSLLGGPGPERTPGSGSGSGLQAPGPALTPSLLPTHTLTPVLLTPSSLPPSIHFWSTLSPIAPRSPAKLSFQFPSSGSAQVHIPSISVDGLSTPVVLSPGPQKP
Outline: as §1

GABPA = target: T3, GABPA (Homo sapiens, UniProt Q06546 1-454); details: protein: recombinant; tags: N-terminal GST; dsDNA, one strand shown
T3 sequence: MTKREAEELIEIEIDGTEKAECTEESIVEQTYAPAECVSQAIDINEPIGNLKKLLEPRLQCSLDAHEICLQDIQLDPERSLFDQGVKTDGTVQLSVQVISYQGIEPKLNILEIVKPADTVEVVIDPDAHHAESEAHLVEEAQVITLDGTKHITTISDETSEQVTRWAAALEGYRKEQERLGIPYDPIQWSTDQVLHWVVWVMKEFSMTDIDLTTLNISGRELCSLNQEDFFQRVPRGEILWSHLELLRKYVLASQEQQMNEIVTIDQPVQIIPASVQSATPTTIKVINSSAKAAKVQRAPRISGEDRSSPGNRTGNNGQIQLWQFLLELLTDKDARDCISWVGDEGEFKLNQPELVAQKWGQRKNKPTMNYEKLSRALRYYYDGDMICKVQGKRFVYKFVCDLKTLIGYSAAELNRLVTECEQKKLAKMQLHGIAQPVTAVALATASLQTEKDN
Outline: as §1

ERG = target: T4, ERG (Homo sapiens, UniProt P11308 1-479); details: protein: recombinant; tags: N-terminal GST; dsDNA, one strand shown
T4 sequence: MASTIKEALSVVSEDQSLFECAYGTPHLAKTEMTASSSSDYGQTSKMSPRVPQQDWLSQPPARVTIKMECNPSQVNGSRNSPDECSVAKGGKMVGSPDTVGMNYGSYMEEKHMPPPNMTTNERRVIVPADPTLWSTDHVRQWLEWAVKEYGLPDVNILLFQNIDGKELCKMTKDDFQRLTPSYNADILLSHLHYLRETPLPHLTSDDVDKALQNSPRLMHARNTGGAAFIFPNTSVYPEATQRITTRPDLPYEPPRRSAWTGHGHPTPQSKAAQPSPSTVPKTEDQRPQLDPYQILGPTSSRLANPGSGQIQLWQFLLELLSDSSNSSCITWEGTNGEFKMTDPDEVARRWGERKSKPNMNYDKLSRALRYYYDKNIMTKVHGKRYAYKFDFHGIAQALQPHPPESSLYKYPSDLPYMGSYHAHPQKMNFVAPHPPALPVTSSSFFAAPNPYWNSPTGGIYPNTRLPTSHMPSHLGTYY
Outline: as §1

ELF1 = ELF1 (Homo sapiens, UniProt P32519 1-619); details: protein: recombinant; tags: N-terminal GST; dsDNA, one strand shown
Outline: as §1

EHF = target: T5, EHF (Homo sapiens, UniProt Q9NZC4 1-300); details: protein: recombinant; tags: N-terminal GST; dsDNA, one strand shown
T5 sequence: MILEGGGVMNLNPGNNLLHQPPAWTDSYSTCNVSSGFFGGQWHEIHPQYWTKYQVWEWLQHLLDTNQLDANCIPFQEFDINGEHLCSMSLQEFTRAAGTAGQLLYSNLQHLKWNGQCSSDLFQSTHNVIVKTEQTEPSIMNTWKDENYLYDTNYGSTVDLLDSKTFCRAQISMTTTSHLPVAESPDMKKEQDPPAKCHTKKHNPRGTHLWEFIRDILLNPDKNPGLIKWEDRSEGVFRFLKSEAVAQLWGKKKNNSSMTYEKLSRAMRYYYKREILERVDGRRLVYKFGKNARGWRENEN
Outline: as §1

SPI1 = SPI1 (Homo sapiens, UniProt P17947 1-270); details: protein: recombinant; tags: N-terminal GST; dsDNA, one strand shown
Outline: as §1

SPIB = SPIB (Homo sapiens, UniProt Q01892 1-262); details: protein: recombinant; tags: N-terminal GST; dsDNA, one strand shown
Outline: as §1

ELK3 = target: T6, ELK3 (Homo sapiens, UniProt P41970 1-407); details: protein: recombinant; tags: N-terminal GST; dsDNA, one strand shown
T6 sequence: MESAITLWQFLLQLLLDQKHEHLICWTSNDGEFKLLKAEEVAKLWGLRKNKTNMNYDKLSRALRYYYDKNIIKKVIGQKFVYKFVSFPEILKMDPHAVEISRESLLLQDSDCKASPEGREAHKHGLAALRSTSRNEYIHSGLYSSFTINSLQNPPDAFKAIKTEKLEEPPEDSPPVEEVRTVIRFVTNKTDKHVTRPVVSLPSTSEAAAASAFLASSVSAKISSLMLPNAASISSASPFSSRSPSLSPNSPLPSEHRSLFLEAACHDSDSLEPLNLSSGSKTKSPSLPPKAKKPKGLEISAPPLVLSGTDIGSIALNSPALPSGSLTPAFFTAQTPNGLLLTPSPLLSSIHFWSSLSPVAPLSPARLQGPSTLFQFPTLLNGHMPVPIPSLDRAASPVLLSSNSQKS
Outline: as §1

FEV = target: T7, FEV (Homo sapiens, UniProt Q99581 1-238); details: protein: recombinant; tags: N-terminal GST; dsDNA, one strand shown
T7 sequence: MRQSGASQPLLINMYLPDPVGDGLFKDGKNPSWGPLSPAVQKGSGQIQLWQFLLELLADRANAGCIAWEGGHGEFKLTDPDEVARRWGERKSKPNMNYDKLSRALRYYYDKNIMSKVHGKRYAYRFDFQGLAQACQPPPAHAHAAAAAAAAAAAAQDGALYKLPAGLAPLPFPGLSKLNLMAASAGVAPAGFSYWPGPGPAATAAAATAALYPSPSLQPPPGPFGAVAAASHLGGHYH
Outline: as §1

ETV5 = ETV5 (Homo sapiens, UniProt P41161 1-510); details: protein: recombinant; tags: N-terminal GST; dsDNA, one strand shown
Outline: as §1

HSF1 = HSF1 (Homo sapiens, UniProt Q00613 1-529); details: protein: recombinant; tags: N-terminal GST; chain copies: 3; dsDNA, one strand shown
Outline: as §1

ELF4 = ELF4 (Homo sapiens, UniProt Q99607 1-663); details: protein: recombinant; tags: N-terminal GST; dsDNA, one strand shown
Outline: as §1

ELK4 = target: T8, ELK4 (Homo sapiens, UniProt P28324-2 1-405); details: protein: recombinant; tags: N-terminal GST; dsDNA, one strand shown
T8 sequence: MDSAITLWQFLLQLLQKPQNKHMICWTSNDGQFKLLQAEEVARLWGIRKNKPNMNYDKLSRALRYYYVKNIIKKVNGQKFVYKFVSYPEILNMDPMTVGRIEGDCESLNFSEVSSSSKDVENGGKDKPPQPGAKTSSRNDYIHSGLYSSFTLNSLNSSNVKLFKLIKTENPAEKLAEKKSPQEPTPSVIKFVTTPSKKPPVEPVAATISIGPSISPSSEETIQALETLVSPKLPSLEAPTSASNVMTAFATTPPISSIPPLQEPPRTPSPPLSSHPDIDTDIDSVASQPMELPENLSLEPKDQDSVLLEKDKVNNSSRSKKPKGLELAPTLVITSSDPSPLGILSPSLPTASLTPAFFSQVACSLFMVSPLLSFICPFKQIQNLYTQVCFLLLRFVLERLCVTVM
Outline: as §1

ETV2 = target: T9, ETV2 (Homo sapiens, UniProt O00321 1-342); details: protein: recombinant; tags: N-terminal GST; dsDNA, one strand shown
T9 sequence: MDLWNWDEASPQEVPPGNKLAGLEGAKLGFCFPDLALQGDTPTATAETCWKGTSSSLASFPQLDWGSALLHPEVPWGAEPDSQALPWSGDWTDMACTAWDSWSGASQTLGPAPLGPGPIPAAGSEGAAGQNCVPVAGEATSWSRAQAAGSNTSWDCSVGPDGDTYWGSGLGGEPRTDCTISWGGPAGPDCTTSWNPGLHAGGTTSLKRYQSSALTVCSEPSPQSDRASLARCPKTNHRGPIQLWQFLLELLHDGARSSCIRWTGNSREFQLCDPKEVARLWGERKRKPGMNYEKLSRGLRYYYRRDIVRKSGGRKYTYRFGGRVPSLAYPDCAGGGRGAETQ
Outline: as §1

ELF3 = target: T10, ELF3 (Homo sapiens, UniProt P78545 1-371); details: protein: recombinant; tags: N-terminal GST; dsDNA, one strand shown
T10 sequence: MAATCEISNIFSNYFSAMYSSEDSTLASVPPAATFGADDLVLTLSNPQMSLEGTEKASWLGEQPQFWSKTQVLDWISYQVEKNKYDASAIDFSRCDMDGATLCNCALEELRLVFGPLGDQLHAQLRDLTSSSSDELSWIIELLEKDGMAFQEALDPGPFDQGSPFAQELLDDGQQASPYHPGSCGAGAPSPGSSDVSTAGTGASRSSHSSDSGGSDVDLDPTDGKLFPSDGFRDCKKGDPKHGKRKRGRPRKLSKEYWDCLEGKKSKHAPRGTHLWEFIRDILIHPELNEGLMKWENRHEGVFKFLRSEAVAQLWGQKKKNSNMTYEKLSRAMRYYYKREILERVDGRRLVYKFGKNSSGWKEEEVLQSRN
Outline: as §1

ETV1 = ETV1 (Homo sapiens, UniProt P50549 1-477); details: protein: recombinant; tags: N-terminal GST; dsDNA, one strand shown
Outline: as §1

CRX = CRX (Homo sapiens, UniProt O43186 1-299); details: protein: recombinant; tags: N-terminal GST; dsDNA, one strand shown
Outline: as §1

Chain of ETV5 (P41161 whole entry): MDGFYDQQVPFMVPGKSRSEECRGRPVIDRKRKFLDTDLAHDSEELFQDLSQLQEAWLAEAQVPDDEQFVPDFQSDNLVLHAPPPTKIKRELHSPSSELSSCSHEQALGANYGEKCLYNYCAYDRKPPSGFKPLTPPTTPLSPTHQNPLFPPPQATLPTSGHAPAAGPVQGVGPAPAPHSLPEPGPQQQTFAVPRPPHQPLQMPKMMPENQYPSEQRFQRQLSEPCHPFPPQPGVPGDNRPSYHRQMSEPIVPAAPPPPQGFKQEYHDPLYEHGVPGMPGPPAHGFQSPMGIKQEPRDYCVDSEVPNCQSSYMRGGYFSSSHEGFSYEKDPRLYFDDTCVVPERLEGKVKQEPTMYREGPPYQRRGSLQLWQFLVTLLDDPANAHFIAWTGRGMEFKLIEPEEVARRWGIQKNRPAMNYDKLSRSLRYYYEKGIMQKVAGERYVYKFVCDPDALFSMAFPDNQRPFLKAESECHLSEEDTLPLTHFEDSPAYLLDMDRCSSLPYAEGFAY
Chain of HSF1 (Q00613 whole entry): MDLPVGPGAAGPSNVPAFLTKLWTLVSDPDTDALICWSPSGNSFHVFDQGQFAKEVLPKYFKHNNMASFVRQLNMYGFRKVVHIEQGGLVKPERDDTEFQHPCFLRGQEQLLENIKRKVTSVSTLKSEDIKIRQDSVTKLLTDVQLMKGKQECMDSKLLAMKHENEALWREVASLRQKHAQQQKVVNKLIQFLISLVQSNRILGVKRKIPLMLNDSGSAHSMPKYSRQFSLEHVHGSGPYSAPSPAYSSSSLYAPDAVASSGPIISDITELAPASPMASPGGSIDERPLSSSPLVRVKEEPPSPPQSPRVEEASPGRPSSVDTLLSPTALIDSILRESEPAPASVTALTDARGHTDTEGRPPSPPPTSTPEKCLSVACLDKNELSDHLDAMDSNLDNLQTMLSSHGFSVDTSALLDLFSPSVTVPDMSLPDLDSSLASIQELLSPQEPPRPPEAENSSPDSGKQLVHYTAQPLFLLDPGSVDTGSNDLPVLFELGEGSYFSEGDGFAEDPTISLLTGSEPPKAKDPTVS
Chain of ETV1 (P50549 whole entry): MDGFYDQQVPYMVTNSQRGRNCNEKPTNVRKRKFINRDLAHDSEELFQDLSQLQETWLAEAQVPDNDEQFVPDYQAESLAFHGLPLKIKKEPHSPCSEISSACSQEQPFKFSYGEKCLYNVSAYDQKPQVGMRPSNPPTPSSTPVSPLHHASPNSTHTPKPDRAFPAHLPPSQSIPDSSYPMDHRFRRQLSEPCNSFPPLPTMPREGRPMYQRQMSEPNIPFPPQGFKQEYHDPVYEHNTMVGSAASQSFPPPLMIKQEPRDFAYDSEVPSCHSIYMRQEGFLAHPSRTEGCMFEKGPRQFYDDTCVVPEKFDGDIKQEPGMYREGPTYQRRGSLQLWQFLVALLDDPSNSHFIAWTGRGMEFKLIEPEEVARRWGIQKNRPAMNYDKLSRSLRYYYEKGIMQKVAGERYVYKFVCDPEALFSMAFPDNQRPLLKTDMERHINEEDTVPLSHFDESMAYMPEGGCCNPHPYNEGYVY
Chain of ELF4 (Q99607 whole entry): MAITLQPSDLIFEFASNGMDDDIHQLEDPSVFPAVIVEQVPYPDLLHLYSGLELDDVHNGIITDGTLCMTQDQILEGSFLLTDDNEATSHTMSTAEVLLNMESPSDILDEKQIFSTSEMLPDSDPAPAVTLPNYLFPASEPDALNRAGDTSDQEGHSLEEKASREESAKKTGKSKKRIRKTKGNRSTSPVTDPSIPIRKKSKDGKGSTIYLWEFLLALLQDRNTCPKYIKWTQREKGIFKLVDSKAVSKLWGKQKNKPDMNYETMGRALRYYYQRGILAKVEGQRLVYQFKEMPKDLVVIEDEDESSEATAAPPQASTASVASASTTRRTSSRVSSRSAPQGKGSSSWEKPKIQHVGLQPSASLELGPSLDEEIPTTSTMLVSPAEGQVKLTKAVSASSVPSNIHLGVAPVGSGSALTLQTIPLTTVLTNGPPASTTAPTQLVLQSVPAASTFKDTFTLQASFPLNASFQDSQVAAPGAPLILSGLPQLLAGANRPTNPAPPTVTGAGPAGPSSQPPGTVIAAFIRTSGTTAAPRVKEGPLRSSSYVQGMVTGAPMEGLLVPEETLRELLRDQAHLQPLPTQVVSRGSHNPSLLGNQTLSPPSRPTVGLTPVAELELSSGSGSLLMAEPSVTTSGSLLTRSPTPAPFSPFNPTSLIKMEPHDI
Chain of ELF1 (P32519 whole entry): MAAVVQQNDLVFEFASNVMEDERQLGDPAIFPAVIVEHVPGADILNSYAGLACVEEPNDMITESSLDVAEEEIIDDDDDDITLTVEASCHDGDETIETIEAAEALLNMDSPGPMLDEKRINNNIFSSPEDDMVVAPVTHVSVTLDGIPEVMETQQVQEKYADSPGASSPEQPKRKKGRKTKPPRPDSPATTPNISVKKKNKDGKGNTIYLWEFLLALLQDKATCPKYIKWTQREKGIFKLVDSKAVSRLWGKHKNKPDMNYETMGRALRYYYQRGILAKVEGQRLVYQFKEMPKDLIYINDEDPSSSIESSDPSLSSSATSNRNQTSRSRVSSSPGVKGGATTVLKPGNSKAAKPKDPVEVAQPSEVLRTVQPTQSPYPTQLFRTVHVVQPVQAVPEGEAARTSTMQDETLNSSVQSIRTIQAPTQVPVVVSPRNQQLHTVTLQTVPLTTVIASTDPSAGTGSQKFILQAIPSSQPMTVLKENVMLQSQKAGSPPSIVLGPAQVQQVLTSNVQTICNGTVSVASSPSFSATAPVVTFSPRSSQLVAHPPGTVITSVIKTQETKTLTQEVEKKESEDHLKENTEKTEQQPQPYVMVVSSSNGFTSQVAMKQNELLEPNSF
Chain of SPIB (Q01892 whole entry): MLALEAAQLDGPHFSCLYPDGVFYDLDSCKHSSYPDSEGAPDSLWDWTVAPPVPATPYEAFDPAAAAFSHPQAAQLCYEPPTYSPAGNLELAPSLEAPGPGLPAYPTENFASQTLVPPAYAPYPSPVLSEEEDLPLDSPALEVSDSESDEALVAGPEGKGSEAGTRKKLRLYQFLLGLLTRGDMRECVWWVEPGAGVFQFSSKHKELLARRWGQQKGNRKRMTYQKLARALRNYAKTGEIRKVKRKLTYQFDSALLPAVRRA
Chain of CRX (O43186 whole entry): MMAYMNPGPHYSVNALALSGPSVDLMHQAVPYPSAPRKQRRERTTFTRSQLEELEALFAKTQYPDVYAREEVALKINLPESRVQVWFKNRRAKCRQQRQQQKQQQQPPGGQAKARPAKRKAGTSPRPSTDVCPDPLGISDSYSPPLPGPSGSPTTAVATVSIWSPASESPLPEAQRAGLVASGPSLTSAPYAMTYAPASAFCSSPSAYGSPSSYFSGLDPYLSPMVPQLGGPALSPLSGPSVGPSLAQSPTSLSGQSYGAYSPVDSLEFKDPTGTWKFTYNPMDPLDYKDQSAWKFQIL

Sequence	binding signal (FLI1)	binding signal (ELK1)	binding signal (GABPA)	binding signal (ERG)	binding signal (ELF1)	binding signal (EHF)	binding signal (SPI1)	binding signal (SPIB)	binding signal (ELK3)	binding signal (FEV)	binding signal (ETV5)	binding signal (HSF1)	binding signal (ELF4)	binding signal (ELK4)	binding signal (ETV2)	binding signal (ELF3)	binding signal (ETV1)	binding signal (CRX)
ACTGTT	1.15 fold enrichment (6-mer frequency, TF over GST control)	1.03 fold enrichment (6-mer frequency, TF over GST control)	1.23 fold enrichment (6-mer frequency, TF over GST control)	1.16 fold enrichment (6-mer frequency, TF over GST control)	1.11 fold enrichment (6-mer frequency, TF over GST control)	1.13 fold enrichment (6-mer frequency, TF over GST control)	1.16 fold enrichment (6-mer frequency, TF over GST control)	1.15 fold enrichment (6-mer frequency, TF over GST control)	1.18 fold enrichment (6-mer frequency, TF over GST control)	1.1 fold enrichment (6-mer frequency, TF over GST control)	1.1 fold enrichment (6-mer frequency, TF over GST control)	1.03 fold enrichment (6-mer frequency, TF over GST control)	1.2 fold enrichment (6-mer frequency, TF over GST control)	1.09 fold enrichment (6-mer frequency, TF over GST control)	1.23 fold enrichment (6-mer frequency, TF over GST control)	1.03 fold enrichment (6-mer frequency, TF over GST control)	1.12 fold enrichment (6-mer frequency, TF over GST control)	–
AGACCT	1.01 fold enrichment (6-mer frequency, TF over GST control)	1.04 fold enrichment (6-mer frequency, TF over GST control)	1.02 fold enrichment (6-mer frequency, TF over GST control)	1 fold enrichment (6-mer frequency, TF over GST control)	1.05 fold enrichment (6-mer frequency, TF over GST control)	–	1.06 fold enrichment (6-mer frequency, TF over GST control)	–	1.01 fold enrichment (6-mer frequency, TF over GST control)	1.04 fold enrichment (6-mer frequency, TF over GST control)	1.04 fold enrichment (6-mer frequency, TF over GST control)	1.02 fold enrichment (6-mer frequency, TF over GST control)	1.12 fold enrichment (6-mer frequency, TF over GST control)	1.07 fold enrichment (6-mer frequency, TF over GST control)	1.2 fold enrichment (6-mer frequency, TF over GST control)	1.08 fold enrichment (6-mer frequency, TF over GST control)	1.04 fold enrichment (6-mer frequency, TF over GST control)	–
CATAAA	1 fold enrichment (6-mer frequency, TF over GST control)	–	–	–	–	–	–	1.01 fold enrichment (6-mer frequency, TF over GST control)	–	1 fold enrichment (6-mer frequency, TF over GST control)	1.03 fold enrichment (6-mer frequency, TF over GST control)	1.07 fold enrichment (6-mer frequency, TF over GST control)	1.06 fold enrichment (6-mer frequency, TF over GST control)	–	–	1.08 fold enrichment (6-mer frequency, TF over GST control)	1.03 fold enrichment (6-mer frequency, TF over GST control)	1.11 fold enrichment (6-mer frequency, TF over GST control)
